Our source for the growth values is PubChem BioAssay (NCI).

Compounds without any hit were thinned out: in the full panel of roughly 83,000, 20% have a hit.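 For each line, cells grew in 96-well plates with the test compound present at a single concentration for 48 hours.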 A number with no mark means an inactive call. Calls of active or inactive are those of the source. Rule for the calls: active = growth percent below 10; inactive = the rest.

Assay in all cases: NCI-60 one-dose screen, 48 h (100 = growth as untreated, 0 = no growth, -100 = all killed)
What all share (settings): 10 µM unless noted

Assay [1] concerns SR leukemia.
For assay [2], the system named is RPMI-8226 leukemia.
Assay [3] has as its system OVCAR-8 ovarian.
Assay [4] concerns OVCAR-5 ovarian.
Assay [5] concerns OVCAR-4 ovarian.
Assay [6] has as its system SK-OV-3 ovarian.
Assay [7] has as its system IGROV1 ovarian.
The subject of assay [8] is OVCAR-3 ovarian.
The test system of assay [9] is HS 578T breast.
Assay [10] concerns NCI/ADR-RES ovarian.
Assay [11] has as its system T-47D breast.
In assay [12] the test system is BT-549 breast.
For assay [13], the system named is MDA-MB-435 melanoma.
For assay [14], the system named is SW-620 colon.
Assay [15] relates to HCT-116 colon.
In assay [16] the test system is HCC-2998 colon.
The test system of assay [17] is KM12 colon.
Assay [18] has as its system MDA-MB-468 breast.
In assay [19] the test system is MCF7 breast.

As for `Clc1cccc(N/N=C/c2c[nH]c3ccc(Br)cc23)n1`, the growth in assay [1] is -14% (active); in assay [2], 1.81% (active); in assay [3], 42%; in assay [4] it was 14%; in [5], 61%; in [6] it was 25.3%. The growth in assay [7] was -33.2% (active); in assay [8] it was 18.6%; in [9], 32.9%; in [10] it was 2.49% (active); in assay [11], 22%; in assay [12] it was -6.46% (active). Also, the growth is -0.779% (active) in assay [13]; 6.71% (active) in assay [14]; 8.25% (active) in assay [15]; -9.69% (active) in assay [16]; 4.64% (active) in assay [17]; -10.3% (active) in assay [18].
For `Brc1ccc(N/N=C/c2c[nH]c3ccc(Br)cc23)nc1`, the growth is -26.2% (active) in assay [1]; -17.2% (active) in assay [2]; 3.48% (active) in [3]; -25.8% (active) in [4]; 19.6% in assay [5]; -12.7% (active) in [6]. In addition, the growth in [7] is -25.6% (active); in assay [8] it was -2.41% (active); in assay [9], -17.2% (active); in assay [10], -24.5% (active); in assay [11], 1.46% (active); in assay [12], -22.6% (active). Also, the growth in assay [13] was -25% (active); in assay [14], -71.3% (active); in [15] it was -72.9% (active); in [16], -94% (active); in assay [17], -57% (active); in assay [18] it was -63.5% (active).
For `COc1ccc(-c2ccc(SCC(=O)NCCc3ccc(S(N)(=O)=O)cc3)nn2)cc1`, the growth in [1] was 63.9%; in assay [2] it was 49.6%; in assay [3], 88.8%; in assay [4], 102%; in assay [5], 77.2%; in assay [6], 71.1%. For the same compound, the growth in [7] was 82%; in assay [8] it was 121%; in assay [9], 89.8%; in assay [10] it was 100%; in [11] it was 51%; in assay [12], 60.5%. Also, the growth in assay [14] is 103%; in [15] it was 70.4%; in assay [16], 94.9%; in assay [17] it was 96.3%; in [18], 33.9%.
Turning to `CCCCCCCCc1ccc(C(=O)Nc2ccc(C)cc2C(=O)O)cc1C`, the growth in assay [1] is 88.2%; in assay [2], 82.7%; in assay [3] it was 93.2%; in assay [4], 115%; in assay [5], 102%; in assay [6] it was 100%. The growth in assay [7] was 98.2%; in assay [8], 108%; in assay [9], 93.1%; in assay [11] it was 94.4%; in assay [12], 101%; in assay [13] it was 105%. Besides, the growth is 97.2% in assay [14]; 93.8% in assay [19]; 84% in [15]; 106% in [16]; 79.7% in assay [17]; 92.8% in assay [18].
`CC1(c2cc3cc(Br)ccc3oc2=O)NC(=O)c2c(/C=C/C(=O)OC3CC4CCC3(C)C4(C)C)cccc2N1` (stereo not given): the growth in assay [1] is 66.8%; in assay [2] it was 35.8%; in assay [3] it was 89%; in assay [4], 92.6%; in assay [5], 75.4%; in assay [6], 86.4%. The growth in assay [7] is 92.6%; in assay [8] it was 83.1%; in assay [9], 95.8%; in [10], 74%; in assay [11] it was 46.2%; in [12], 83.9%. Further, the growth in assay [14] was 89.1%; in assay [19], 50.6%; in assay [15] it was 53.8%; in assay [16] it was 95.9%; in assay [17] it was 72.8%; in assay [18], 13.4%.
As for `CC1(C)CC[C@]2(C(=O)O)CC[C@]3(C)C(=CCC4[C@@]5(C)C[C@@H](O)[C@@H]6OC(c7ccc(F)cc7)OC[C@@]6(C)C5CC[C@]43C)C2C1` (stereo not given in full), the growth is 7.73% (active) in assay [1]; 9.02% (active) in assay [2]; 29.3% in assay [3]; 63.4% in assay [4]; 44% in [5]; 85.7% in [6]. The growth in assay [7] is 43.4%; in assay [8] it was 24%; in [9], 48.1%; in assay [10] it was 30.2%; in [11], 33.3%; in assay [12] it was 26%. The growth in [14] is 23.7%; in assay [19], 12.8%; in [15], 8.81% (active); in [16] it was 18.1%; in assay [17] it was 12.3%; in [18], 13.7%.
Turning to `Cc1ccc([C@H]2C(C(=O)c3ccc(Cl)cc3)C3(N[C@@H]2c2ccccc2)C(=O)Nc2ccc(Cl)cc23)cc1` (stereo not given in full), the growth in assay [1] was -3.12% (active); in assay [2], 32.4%; in assay [3], 59.3%; in assay [4], 67.5%; in assay [5] it was 57.4%; in assay [6], 67.4%. The growth in [7] was 50.9%; in assay [8], 45.8%; in [9] it was 74.4%; in assay [10], 54.6%; in assay [11], 31.6%; in assay [12], 80.9%. Further, the growth in assay [14] is 64.1%; in assay [19] it was 16.7%; in assay [15], 23.7%; in assay [16] it was 18.8%; in assay [17], 34.8%; in assay [18], 47.9%.
As for `COc1ccc2c(c1)c(-c1cc3nc(-c4cn(C)c5ncc(Br)cc45)cc(N)n3n1)cn2C`, the growth in assay [1] is -6.89% (active); in [2] it was -0.77% (active); in [3], -48.8% (active); in [4], -47.6% (active); in assay [5], 17.3%; in assay [6] it was -55.6% (active). The growth in assay [7] is -25.8% (active); in [8], -18.6% (active); in assay [9], -18.6% (active); in [10] it was -30.3% (active); in assay [11] it was -60.3% (active); in [12] it was -78.5% (active). Also, the growth in assay [14] is -64.1% (active); in assay [15], -100% (active); in [16], -94.3% (active); in assay [17], -61% (active); in assay [18], -81.4% (active).
Regarding `Cn1cc(-c2cc(N)n3nc(-c4cn(C)c5ncccc45)cc3n2)c2cccnc21`, the growth was 51.1% in assay [1]; 54.3% in assay [2]; 61.3% in assay [3]; 92.8% in assay [4]; 71.4% in [5]; 99.8% in assay [6]. In addition, the growth in assay [7] is 98%; in assay [8], 96.7%; in assay [9], 89.2%; in assay [10] it was 68.6%; in [11], 89%; in assay [12] it was 62.5%. Besides, the growth is 92.9% in [13]; 71.7% in assay [14]; 62.7% in [15]; -55.5% (active) in assay [16]; 87.8% in [17]; 45% in assay [18].
Consider `CC1=C(C#N)C2=NNCC(c3ccccc3)=NN2C(c2ccccc2)=C1`, for which the growth in [1] was 96%; in assay [2], 110%; in assay [3] it was 111%; in [4] it was 114%; in assay [5], 112%; in [6] it was 101%. Further, the growth was 109% in [7]; 111% in [8]; 107% in assay [9]; 112% in [10]; 98.8% in [11]; 104% in [12]. Besides, the growth is 98% in [14]; 101% in assay [15]; 118% in assay [16]; 107% in assay [17]; 124% in assay [18].
Turning to `Cc1ccc(S(=O)(=O)c2nc(S(=O)(=O)c3ccc(C)cc3)c(N3CCC(O)CC3)s2)cc1`, the growth was 15.7% in assay [1]; 53.4% in assay [2]; 75.3% in [3]; 104% in assay [4]; 65% in assay [5]; 97.6% in [6]. For the same compound, the growth in assay [7] was 75.6%; in assay [8] it was 72.9%; in [9], 59.3%; in assay [10], 74.5%; in assay [11], 60.1%; in assay [12] it was 49.5%. Further, the growth was 44.7% in assay [14]; 43.4% in assay [19]; 53.7% in [15]; 90.6% in assay [16]; 72.6% in assay [17]; -20.7% (active) in [18].
